About 83,000 compounds went through this panel and 20% of them were active in at least one assay; those are over-represented in the sample as a whole.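 Plates (96-well) were seeded with cells, treated with compound at one concentration, and incubated for 48 hours before percent growth was determined.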 The source made the active and inactive calls. The calls were made as follows: active = growth percent below 10; inactive = the rest.
What was measured:
Assay in all cases: NCI-60 one-dose screen, 48 h (100 = growth as untreated, 0 = no growth, -100 = all killed)
Conditions in all cases: 10 µM unless noted
SR leukemia = test system: SR leukemia
RPMI-8226 leukemia = test system: RPMI-8226 leukemia
OVCAR-8 ovarian = test system: OVCAR-8 ovarian
OVCAR-5 ovarian = test system: OVCAR-5 ovarian
OVCAR-4 ovarian = test system: OVCAR-4 ovarian
SK-OV-3 ovarian = test system: SK-OV-3 ovarian
IGROV1 ovarian = test system: IGROV1 ovarian
OVCAR-3 ovarian = test system: OVCAR-3 ovarian
HS 578T breast = test system: HS 578T breast
NCI/ADR-RES ovarian = test system: NCI/ADR-RES ovarian

Measured: growth

COc1ccc(Cn2cc3c(c2-c2ccccc2)CCc2cnoc2-3)cc1N
active: SK-OV-3 ovarian -4.08% | IGROV1 ovarian 3.29% | OVCAR-3 ovarian -19.5% | NCI/ADR-RES ovarian -1.43%
inactive: SR leukemia 11.8% | RPMI-8226 leukemia 23.5% | OVCAR-8 ovarian 30% | OVCAR-5 ovarian 54.5% | OVCAR-4 ovarian 44.5% | HS 578T breast 10.4%

COC1(OC)N=C(N)C2(C#N)C3(C(=O)Nc4ccccc43)C12C#N (stereo not given)
active: SR leukemia 6.82%
inactive: RPMI-8226 leukemia 49.7% | OVCAR-8 ovarian 94.2% | OVCAR-5 ovarian 65.1% | OVCAR-4 ovarian 60% | SK-OV-3 ovarian 77.4% | IGROV1 ovarian 63.5% | OVCAR-3 ovarian 84% | HS 578T breast 67.2% | NCI/ADR-RES ovarian 100%

O=C(/C=C/c1ccc(Br)cc1)c1ccccc1
inactive: OVCAR-8 ovarian 91.9% | OVCAR-5 ovarian 113% | OVCAR-4 ovarian 96.3% | SK-OV-3 ovarian 111% | IGROV1 ovarian 87.3% | OVCAR-3 ovarian 93.3% | HS 578T breast 100% | NCI/ADR-RES ovarian 99.5%
active: SR leukemia 4.53% | RPMI-8226 leukemia 1.56%

NNC(=S)N1N=C(c2cc3ccccc3o2)CC1c1c[nH]c2ccccc12 (stereo not given)
inactive: SR leukemia 27.2% | RPMI-8226 leukemia 28% | OVCAR-8 ovarian 38.8% | OVCAR-5 ovarian 80.4% | OVCAR-4 ovarian 28.6% | SK-OV-3 ovarian 86.2% | IGROV1 ovarian 35.3% | OVCAR-3 ovarian 20% | HS 578T breast 63.8% | NCI/ADR-RES ovarian 30.7%

Cc1[nH]n(C(=S)Nc2nc3cc(Cl)c(F)cc3s2)c(=O)c1N=Nc1ccc(F)c(Cl)c1
inactive: RPMI-8226 leukemia 70.9% | OVCAR-8 ovarian 103% | OVCAR-5 ovarian 103% | OVCAR-4 ovarian 91.5% | SK-OV-3 ovarian 97.8% | IGROV1 ovarian 88.4% | OVCAR-3 ovarian 98.2% | HS 578T breast 85% | NCI/ADR-RES ovarian 103%
active: SR leukemia -45.2%

CC1(C)C(O)NC(Cl)=C(C#N)C1(C#N)C#N (stereo not given)
inactive: SR leukemia 119% | RPMI-8226 leukemia 110% | OVCAR-8 ovarian 103% | OVCAR-5 ovarian 83% | OVCAR-4 ovarian 107% | SK-OV-3 ovarian 108% | OVCAR-3 ovarian 229% | HS 578T breast 114% | NCI/ADR-RES ovarian 103%
active: IGROV1 ovarian -10.9%

CCCCCCCCCCCCOC(=O)/C=C\C(=O)NC(N)=O
inactive: OVCAR-8 ovarian 70.6% | OVCAR-5 ovarian 108% | OVCAR-4 ovarian 86% | SK-OV-3 ovarian 97.8% | IGROV1 ovarian 73% | OVCAR-3 ovarian 92.4% | HS 578T breast 86% | NCI/ADR-RES ovarian 88.4%
active: SR leukemia 3.65% | RPMI-8226 leukemia 4%

c1ccc2[nH]c(-c3ccc(OCCCCCOc4ccc(-c5nc6ccccc6[nH]5)cc4)cc3)nc2c1
active: SR leukemia -22.3% | RPMI-8226 leukemia -79.4% | OVCAR-8 ovarian -45.6% | OVCAR-4 ovarian -60.5% | HS 578T breast 4.31% | NCI/ADR-RES ovarian -0.189%
inactive: OVCAR-5 ovarian 16.1% | SK-OV-3 ovarian 207% | IGROV1 ovarian 38.3% | OVCAR-3 ovarian 20.4%

CC[n+]1c(C)ccc2cc(C)ccc21
inactive: SR leukemia 94.4% | RPMI-8226 leukemia 101% | OVCAR-8 ovarian 88.4% | OVCAR-5 ovarian 109% | OVCAR-4 ovarian 106% | SK-OV-3 ovarian 97.8% | IGROV1 ovarian 104% | OVCAR-3 ovarian 104% | HS 578T breast 112% | NCI/ADR-RES ovarian 104%

O=C(/C=C\c1ccccc1Cl)c1ccccc1
inactive: SR leukemia 67.6% | RPMI-8226 leukemia 66% | OVCAR-8 ovarian 104% | OVCAR-5 ovarian 89.8% | OVCAR-4 ovarian 89.8% | SK-OV-3 ovarian 107% | IGROV1 ovarian 111% | OVCAR-3 ovarian 99.5% | HS 578T breast 111% | NCI/ADR-RES ovarian 101%

CCC(C)C1NC(=O)C(CC(C)C)NC(=O)C(C)NC(=O)C(C(C)C)NC(=O)C(CCCCN)NC(=O)C(CC(C)C)NC(=O)C(C(C)C)NC(=O)[C@H](C)NC(=O)C(C(C)CC)NC(=O)C(CCCN=C(N)N)NC(=O)C(CCCCN)NC(=O)C(CCCN=C(N)N)NC(=O)C(CCCCN)NC(=O)C([C@H](C)CC)NC(=O)C(CCCCN)NC1=O (stereo not given in full)
active: SR leukemia 2.37% | RPMI-8226 leukemia -35.5% | OVCAR-3 ovarian 8.18%
inactive: OVCAR-8 ovarian 11.7% | OVCAR-5 ovarian 52.6% | OVCAR-4 ovarian 18.4% | SK-OV-3 ovarian 10.4% | IGROV1 ovarian 12.4% | HS 578T breast 38.9% | NCI/ADR-RES ovarian 29.3%

COC(=O)C(N)CC(C)C (stereo not given)
inactive: SR leukemia 86.4% | RPMI-8226 leukemia 99.2% | OVCAR-8 ovarian 101% | OVCAR-5 ovarian 108% | OVCAR-4 ovarian 111% | SK-OV-3 ovarian 111% | IGROV1 ovarian 115% | OVCAR-3 ovarian 109% | HS 578T breast 111% | NCI/ADR-RES ovarian 106%

O=C(CCl)NC1c2ccccc2Oc2ccccc21
inactive: SR leukemia 33.7% | RPMI-8226 leukemia 50.1% | OVCAR-8 ovarian 61.2% | OVCAR-5 ovarian 83.9% | OVCAR-4 ovarian 56.5% | SK-OV-3 ovarian 85.6% | IGROV1 ovarian 46.1% | OVCAR-3 ovarian 68.6% | HS 578T breast 97.4% | NCI/ADR-RES ovarian 101%

CCC(C)[C@H](NC(=O)Nc1cc(C(F)(F)F)cc(C(F)(F)F)c1)C(=O)N[C@@H](Cc1cn(C)cn1)C(=O)OC (stereo not given in full)
active: SR leukemia -37.8% [100 µM] | RPMI-8226 leukemia -65.7% [100 µM] | OVCAR-8 ovarian -78.3% [100 µM] | OVCAR-5 ovarian -93.7% [100 µM] | OVCAR-4 ovarian -96.7% [100 µM] | SK-OV-3 ovarian -100% [100 µM] | IGROV1 ovarian -81.5% [100 µM] | OVCAR-3 ovarian -97.6% [100 µM] | HS 578T breast -18.6% [100 µM] | NCI/ADR-RES ovarian -49.2% [100 µM]

COC(=O)c1ccc2[nH]c(O)c(C(=Nc3ccc(N(C)C(=O)CN4CCN(C)CC4)cc3)c3ccc(CCO)cc3)c2c1
inactive: RPMI-8226 leukemia 30.8% | OVCAR-8 ovarian 64.5% | OVCAR-5 ovarian 80.6% | OVCAR-4 ovarian 56.6% | SK-OV-3 ovarian 39.7% | IGROV1 ovarian 16.5% | OVCAR-3 ovarian 52.5% | HS 578T breast 23.9% | NCI/ADR-RES ovarian 104%
active: SR leukemia 6.7%

C[C@@H](c1ccc2c(c1)[nH]c1ccc(Cl)cc12)c1nc2ccccc2[nH]1
inactive: SR leukemia 74.3% | RPMI-8226 leukemia 81.3% | OVCAR-8 ovarian 93% | OVCAR-5 ovarian 112% | OVCAR-4 ovarian 94% | SK-OV-3 ovarian 105% | IGROV1 ovarian 80.6% | OVCAR-3 ovarian 86.7% | HS 578T breast 105% | NCI/ADR-RES ovarian 91%

CCN(CC)C(=O)C1(C)CCCC2(C)c3cc(OC(C)=O)ccc3CCC12 (stereo not given)
inactive: SR leukemia 62.8% | RPMI-8226 leukemia 58.8% | OVCAR-8 ovarian 86.4% | OVCAR-5 ovarian 96.9% | OVCAR-4 ovarian 71.2% | SK-OV-3 ovarian 94.1% | IGROV1 ovarian 79.9% | OVCAR-3 ovarian 88.8% | HS 578T breast 84.1% | NCI/ADR-RES ovarian 85.8%

COc1cc(-c2nc3c(c(C)nc4c3nnn4-c3ccccc3)c(=O)o2)cc(OC)c1OC
inactive: SR leukemia 108% | RPMI-8226 leukemia 105% | OVCAR-8 ovarian 107% | OVCAR-5 ovarian 103% | OVCAR-4 ovarian 114% | SK-OV-3 ovarian 115% | IGROV1 ovarian 112% | OVCAR-3 ovarian 116% | HS 578T breast 103% | NCI/ADR-RES ovarian 115%

CC(C)(C)c1ccc([I+]c2ccc(C(C)(C)C)cc2)cc1
active: SR leukemia 5.64% | RPMI-8226 leukemia -19.9% | OVCAR-8 ovarian 7.15% | OVCAR-3 ovarian 2.92%
inactive: OVCAR-5 ovarian 49.6% | OVCAR-4 ovarian 18.3% | SK-OV-3 ovarian 30.3% | IGROV1 ovarian 20.9% | HS 578T breast 29.1% | NCI/ADR-RES ovarian 90.2%

CCOC(=O)C1=NN(c2ccccc2)C2=NC(=O)/C(=C\c3cn(-c4ccccc4)nc3-c3cc4ccccc4o3)C(=O)N12
inactive: SR leukemia 98% | RPMI-8226 leukemia 83% | OVCAR-8 ovarian 100% | OVCAR-5 ovarian 106% | OVCAR-4 ovarian 103% | SK-OV-3 ovarian 97.6% | IGROV1 ovarian 89.1% | OVCAR-3 ovarian 103% | HS 578T breast 97.9% | NCI/ADR-RES ovarian 106%

NC(=O)CC(NC(=O)COc1ccc(Cl)cc1Cl)C(=O)O (stereo not given)
inactive: SR leukemia 115% | RPMI-8226 leukemia 117% | OVCAR-8 ovarian 105% | OVCAR-5 ovarian 105% | OVCAR-4 ovarian 112% | SK-OV-3 ovarian 110% | IGROV1 ovarian 109% | OVCAR-3 ovarian 106% | HS 578T breast 107% | NCI/ADR-RES ovarian 112%

O=c1[nH]c(=S)[nH]c(O)c1/C=C1\C=Nc2ccccc21
active: SR leukemia 5.51%
inactive: RPMI-8226 leukemia 72.2% | OVCAR-8 ovarian 48.6% | OVCAR-5 ovarian 96% | OVCAR-4 ovarian 91.9% | SK-OV-3 ovarian 104% | IGROV1 ovarian 40.3% | OVCAR-3 ovarian 33.3% | HS 578T breast 71.7% | NCI/ADR-RES ovarian 87.9%

CCOc1ccc2nc3ccc(Cl)cc3nc2c1
inactive: RPMI-8226 leukemia 71.5% | OVCAR-8 ovarian 103% | OVCAR-5 ovarian 216% | OVCAR-4 ovarian 82.1% | SK-OV-3 ovarian 104% | OVCAR-3 ovarian 110% | HS 578T breast 106% | NCI/ADR-RES ovarian 96.4%
active: SR leukemia -19.9% | IGROV1 ovarian -8.97%

Nc1ccc(S(=O)(=O)c2ccc(NO)cc2)cc1
inactive: SR leukemia 129% | RPMI-8226 leukemia 106% | OVCAR-8 ovarian 95.6% | OVCAR-5 ovarian 80.4% | OVCAR-4 ovarian 88.6% | SK-OV-3 ovarian 94.2% | OVCAR-3 ovarian 131% | HS 578T breast 97% | NCI/ADR-RES ovarian 90.3%
active: IGROV1 ovarian 1.89%

Nc1ccc(S(=O)(=O)Nc2cc(F)cc(F)c2)cc1
active: IGROV1 ovarian -22%
inactive: SR leukemia 112% | RPMI-8226 leukemia 106% | OVCAR-8 ovarian 102% | OVCAR-5 ovarian 55.5% | OVCAR-4 ovarian 101% | SK-OV-3 ovarian 104% | OVCAR-3 ovarian 111% | HS 578T breast 92.7% | NCI/ADR-RES ovarian 117%

COC(=O)c1ccc2[nH]c(O)c(C(=Nc3ccc(N(C)C(=O)CN4CCN(C)CC4)cc3)c3ccc(OC)cc3)c2c1
active: SR leukemia -14.8% | RPMI-8226 leukemia 7.14% | SK-OV-3 ovarian 2.38% | IGROV1 ovarian 6.44%
inactive: OVCAR-8 ovarian 25.6% | OVCAR-5 ovarian 38.4% | OVCAR-4 ovarian 38.7% | OVCAR-3 ovarian 30.4% | HS 578T breast 11.9% | NCI/ADR-RES ovarian 101%

CC(O)C(N)=O (stereo not given)
inactive: SR leukemia 102% | RPMI-8226 leukemia 111% | OVCAR-8 ovarian 110% | OVCAR-5 ovarian 101% | OVCAR-4 ovarian 97.4% | SK-OV-3 ovarian 110% | IGROV1 ovarian 116% | OVCAR-3 ovarian 107% | HS 578T breast 108% | NCI/ADR-RES ovarian 118%

Reference: PubChem BioAssay (NCI)
